PubChem BioAssay AID1159580 (chemical genetic matrix, 2015)
Values joined by “and” are separate entries in the source; they are usually repeats but may differ in a detail not shown here. Equal entries are not always repeated. About 2,000 (36%) of roughly 5,500 compounds were called active. Another 18% or so got no clear call; they are omitted. No stated cut-off is given here; in the data, active means normalized growth mostly below about 0.91 (no sharp cut-off); inconclusive means no clear call, values can overlap the other calls; inactive means mostly above about 0.92. The list shows a part of the results.

Test: chemical genetic growth profiling, strain panel (AID 1159580);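 further: tested at 20 µM; growth read once vehicle control cultures reached saturation at 30 °C; 1 = growth at the plate median or of vehicle wells; lower values mean less growth of the strain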
Conditions: S. cerevisiae deletion strains, growth OD

Measured: normalized growth

CCCCCc1c2c(cc(O)c1C(=O)O)OC(=O)c1c(cc(OC)cc1C(=O)CCCC)O2
inactive: locus YAL021C, strain ccr4, active compounds read low 0.954 | locus YAL026C, strain drs2, active compounds read low 1.01 | locus YAL030W, strain snc1, active compounds read low 0.993 | locus YBL061C, strain skt5, active compounds read low 0.999 | locus YBR009C, strain hhf1, active compounds read low 1.01 | locus YBR021W, strain FUR4, active compounds read low 1.02 | locus YBR023C, strain chs3, active compounds read low 1 | locus YBR171W, strain sec66, active compounds read low 1 | locus YBR229C, strain ROT2, active compounds read low 0.935 | locus YBR231C, strain swc5, active compounds read low 0.988 | locus YBR279W, strain paf1, active compounds read low 1.01 | locus YCL011C, strain gbp2, active compounds read low 0.997 | locus YCL016C, strain dcc1, active compounds read low 0.994 | locus YCL029C, strain bik1, active compounds read low 0.989 | locus YCL069W, strain vba3, active compounds read low 1.03 | locus YCR088W, strain abp1, active compounds read low 1 | locus YDL005C, strain med2, active compounds read low 0.977 | locus YDL035C, strain GPR1, active compounds read low 0.945 | locus YDL040C, strain nat1, active compounds read low 0.994 | locus YDL074C, strain BRE1, active compounds read low 0.982 | locus YDL101C, strain DUN1, active compounds read low 0.998 | locus YDL185W, strain tfp1, active compounds read low 0.968 | locus YDL192W, strain arf1, active compounds read low 0.968 | locus YDR001C, strain nth1, active compounds read low 1 | locus YDR069C, strain doa4, active compounds read low 0.985 | locus YDR101C, strain arx1, active compounds read low 0.961 | locus YDR137W, strain rgp1, active compounds read low 0.941 | locus YDR150W, strain NUM1, active compounds read low 0.99 | locus YDR159W, strain sac3, active compounds read low 0.994 | locus YDR162C, strain NBP2, active compounds read low 0.955 | locus YDR195W, strain ref2 0.977 | locus YDR297W, strain sur2, active compounds read low 0.995 | locus YDR318W, strain mcm21, active compounds read low 0.99 | locus YDR334W, strain swr1, active compounds read low 1.01 | locus YDR335W, strain msn5, active compounds read low 1 | locus YDR388W, active compounds read low 0.997 | locus YDR392W, strain spt3, active compounds read low 0.988 | locus YDR502C, strain sam2, active compounds read low 1.03 | locus YEL003W, strain gim4, active compounds read low 1.01 | locus YEL037C, strain rad23, active compounds read low 1.01 | locus YEL061C, strain CIN8 (second series), active compounds read low 1.02 | locus YER015W, strain faa2, active compounds read low 1 | locus YER016W, strain bim1, active compounds read low 0.989 | locus YER110C, active compounds read low 0.973 | locus YER111C, strain swi4, active compounds read low 0.995 | locus YER155C, strain BEM2 (second series), active compounds read low 0.998 | locus YER155C, strain BEM2, active compounds read low 1.01 | locus YER167W, strain BCK2, active compounds read low 0.985 | locus YFR010W, strain ubp6, active compounds read low 1 | locus YGL078C, strain dbp3, active compounds read low 0.977 | locus YGL086W, strain mad1, active compounds read low 1 | locus YGL167C, strain pmr1, active compounds read low 0.977 | locus YGL173C, strain kem1, active compounds read low 0.991 | locus YGL227W, strain vid30, active compounds read low 1.03 | locus YGL240W, strain doc1, active compounds read low 0.964 | locus YGL248W, strain PDE1, active compounds read low 0.99 | locus YGL253W, strain hxk2, active compounds read low 1.01 | locus YGR135W, strain pre9, active compounds read low 1.04 | locus YGR252W, strain gcn5, active compounds read low 1.01 | locus YHR013C, strain ard1, active compounds read low 0.989 | locus YHR027C, strain rpn1, active compounds read low 1.01 | locus YHR030C, strain SLT2, active compounds read low 0.961 | locus YHR079C, strain IRE1 (second series), active compounds read low 0.988 | locus YHR079C, strain IRE1, active compounds read low 0.959 | locus YHR094C, strain hxt1, active compounds read low 0.983 | locus YHR129C, strain ARP1, active compounds read low 0.993 | locus YHR142W, strain chs7, active compounds read low 1.02 | locus YHR200W, strain rpn10, active compounds read low 0.987 | locus YIL066C, strain RNR3, active compounds read low 0.978 | locus YIL073C, strain SPO22, active compounds read low 0.97 | locus YIL125W, strain kgd1, active compounds read low 0.991 | locus YIR030C, strain dcg1, active compounds read low 0.986 | locus YJL092W, strain hpr5, active compounds read low 1.01 | locus YJL095W, strain BCK1 (second series), active compounds read low 0.997 | locus YJL095W, strain BCK1, active compounds read low 1.06 and 0.972 | locus YJL115W, strain asf1, active compounds read low 0.982 | locus YJL129C, strain trk1, active compounds read low 1.02 | locus YJL134W, strain LCB3, active compounds read low 0.977 | locus YJL154C, strain vps35, active compounds read low 0.996 | locus YJL164C, strain tpk1, active compounds read low 0.995 | locus YJL166W, strain qcr8, active compounds read low 0.979 | locus YJL168C, strain set2, active compounds read low 0.991 | locus YJL187C, strain SWE1 (second series), active compounds read low 1.01 | locus YJL187C, strain SWE1, active compounds read low 1 | locus YJR043C, strain POL32, active compounds read low 0.941 | locus YJR066W, strain TOR1, active compounds read low 0.961 | locus YJR075W, strain HOC1, active compounds read low 0.993 | locus YKL009W, strain mrt4, active compounds read low 0.971 | locus YKL068W, active compounds read low 0.995 | locus YKL085W, strain MDH1 (second series), active compounds read low 0.995 | locus YKL085W, strain MDH1, active compounds read low 0.995 | locus YKL160W, strain elf1, active compounds read low 1.01 | locus YKR001C, strain vps1, active compounds read low 0.985 | locus YKR026C, strain gcn3, active compounds read low 0.998 | locus YKR091W, strain srl3, active compounds read low 0.997 | locus YLL001W, strain dnm1, active compounds read low 1.01 | locus YLL026W, active compounds read low 0.995 | locus YLL041C, strain sdh2, active compounds read low 0.986 | locus YLR027C, strain aat2, active compounds read low 1.01 | locus YLR039C, strain RIC1, active compounds read low 0.955 | locus YLR058C, strain SHM2, active compounds read low 0.97 | locus YLR102C, strain apc9, active compounds read low 0.979 | locus YLR113W, strain HOG1, active compounds read low 0.929 | locus YLR221C, strain rsa3, active compounds read low 0.99 | locus YLR258W, strain gsy2, active compounds read low 1.01 | locus YLR262C, strain YPT6 (second series), active compounds read low 0.993 | locus YLR262C, strain YPT6, active compounds read low 0.967 | locus YLR268W, strain sec22, active compounds read low 0.972 | locus YLR320W, strain mms22, active compounds read low 0.979 | locus YLR342W, strain FKS1, active compounds read low 0.981 | locus YLR357W, strain rsc2, active compounds read low 0.923 | locus YLR370C, strain arc18, active compounds read low 0.997 | locus YLR371W, strain rom2, active compounds read low 0.981 | locus YLR384C, strain iki3, active compounds read low 0.995 | locus YLR418C, strain cdc73, active compounds read low 1.04 | locus YML016C, strain PPZ1, active compounds read low 0.96 | locus YML032C, strain rad52, active compounds read low 0.996 | locus YML120C, strain ndi1, active compounds read low 0.995 | locus YML124C, strain tub3, active compounds read low 0.995 | locus YMR058W, strain fet3, active compounds read low 0.987 | locus YMR078C, strain ctf18, active compounds read low 0.983 | locus YMR125W, strain sto1, active compounds read low 0.996 | locus YMR129W, active compounds read low 1.01 | locus YMR205C, strain PFK2, active compounds read low 0.992 | locus YMR223W, strain ubp8, active compounds read low 1.01 | locus YMR231W, strain pep5, active compounds read low 0.994 | locus YMR307W, strain GAS1, active compounds read low 1.03 | locus YNL067W, strain RPL9B, active compounds read low 0.999 | locus YNL071W, strain lat1, active compounds read low 1 | locus YNL153C, strain GIM3, active compounds read low 1.02 | locus YNL183C, strain NPR1, active compounds read low 0.937 | locus YNL209W, strain ssb2, active compounds read low 1.01 | locus YNL233W, strain BNI4, active compounds read low 1.03 | locus YNL248C, strain rpa49, active compounds read low 0.993 | locus YNL250W, strain rad50, active compounds read low 0.991 | locus YNL271C, strain bni1, active compounds read low 0.99 | locus YNL298W, strain CLA4, active compounds read low 0.959 | locus YNL307C, strain MCK1, active compounds read low 1 | locus YNL322C, strain KRE1 (second series), active compounds read low 0.998 | locus YNL322C, strain KRE1, active compounds read low 0.986 | locus YNR049C, strain mso1, active compounds read low 0.982 | locus YNR052C, strain pop2, active compounds read low 1.01 | locus YOL012C, strain htz1 1.1 | locus YOL147C, strain pex11, active compounds read low 0.993 | locus YOR001W, strain rrp6, active compounds read low 1 | locus YOR061W, strain CKA2, active compounds read low 0.942 | locus YOR069W, strain VPS5, active compounds read low 0.993 | locus YOR070C, strain gyp1, active compounds read low 0.999 | locus YOR080W, strain dia2, active compounds read low 0.99 | locus YOR083W, strain WHI5, active compounds read low 0.991 | locus YOR106W, strain vam3, active compounds read low 0.995 | locus YOR136W, strain idh2, active compounds read low 1 | locus YOR144C, strain elg1, active compounds read low 0.983 | locus YOR184W, strain ser1, active compounds read low 0.951 | locus YOR231W, strain MKK1, active compounds read low 0.983 | locus YOR265W, strain rbl2, active compounds read low 0.991 | locus YOR270C, strain vph1, active compounds read low 1.02 | locus YOR290C, strain snf2, active compounds read low 1.02 | locus YOR316C, strain cot1, active compounds read low 1 | locus YPL051W, strain arl3, active compounds read low 1 | locus YPL078C, strain atp4, active compounds read low 0.992 | locus YPL106C, strain sse1, active compounds read low 0.951 | locus YPL240C, strain hsp82, active compounds read low 0.998 | locus YPL241C, strain CIN2, active compounds read low 0.991 | locus YPL256C, strain CLN2, active compounds read low 0.989 | locus YPR119W, strain clb2, active compounds read low 1 | locus YPR141C, strain kar3, active compounds read low 0.987 | locus YPR163C, strain tif3, active compounds read low 0.984 | locus YPR167C, strain met16, active compounds read low 1 | strain wtn01, active compounds read low 0.96
